Calls of active or inactive are those of the source. The rule behind the calls is not given here.
molecular target: Pantothenate synthetase (Mycobacterium tuberculosis (strain ATCC 25618 / H37Rv)) (UniProt P9WIL5); assay: Recombinant Mtb pantothenate synthetase (PanC) inhibitors, coupled enzyme, confirmatory (AID 375); details: coupled enzyme assay; at 10 µM, hits give high values;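 note: 0% = full reaction with vehicle and 100% = no enzyme background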
Sequence (P9WIL5 whole entry, looked up): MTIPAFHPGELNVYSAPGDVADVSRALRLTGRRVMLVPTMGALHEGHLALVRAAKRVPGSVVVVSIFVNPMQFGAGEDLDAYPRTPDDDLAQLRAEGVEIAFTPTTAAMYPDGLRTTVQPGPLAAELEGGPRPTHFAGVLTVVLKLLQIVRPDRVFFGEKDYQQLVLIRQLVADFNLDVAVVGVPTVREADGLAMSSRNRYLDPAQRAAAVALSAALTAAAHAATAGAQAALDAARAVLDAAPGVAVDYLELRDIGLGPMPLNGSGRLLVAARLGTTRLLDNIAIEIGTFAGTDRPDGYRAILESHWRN

| SMILES | inhibition |
| --- | --- |
| CCOCCc1nnc(NC(=O)c2ccc(OC)c(OC)c2)s1 | 0% (inactive) |
| CC1CN(S(=O)(=O)c2cccc(C(=O)OCc3cc(=O)oc4cc(O)ccc34)c2)CC(C)O1 (centres undefined) | 7% (inactive) |
| Cc1c(Cl)cccc1NC(=O)CCN1CCCCC1 | 0% (inactive) |
| CC(C)NCC(O)COc1ccc(CC(N)=O)cc1 (centres undefined) | 0% (inactive) |
| O=C1CCC(C(=O)N(Cc2ccco2)C2(C(=O)NC3CCCC3)CCCCC2)N1 (centres undefined) | 0% (inactive) |
| O=c1[nH]cnc2c1nc(SCc1ccccc1)n2C1OC(CO)C(O)C1O (centres undefined) | 0% (inactive) |
| ON=C1/C(=N\O)CC2(C/C1=N/O)OCCO2 | 0% (inactive) |
| CC(=O)N1CCc2cc(S(=O)(=O)NC(CC(C)C)C(=O)N3CCn4c3nc3ccccc34)ccc21 (centres undefined) | 0% (inactive) |
| CC(=O)C1=C(O)C(=O)N(Cc2ccco2)C1c1ccc(F)cc1 (centres undefined) | 10% (inactive) |
| O=C1c2oc3ccccc3c(=O)c2C(c2cccnc2)N1Cc1ccco1 (centres undefined) | 0% (inactive) |
| CS(=O)(=O)N1CCCC(C(=O)NCCCN2CCC(Cc3ccccc3)CC2)C1 (centres undefined) | 0% (inactive) |
| O=c1c2[nH]c3cccc(Cl)c3c2ncn1CCN1CCCCC1 | 6% (inactive) |
| CCC(CO)Nc1ncnc2c1cnn2-c1ccc(Cl)cc1 (centres undefined) | 6% (inactive) |
| COc1ccc(OC)c(NC(=O)c2cn(C)c(=O)c3cc(OC)c(OC)cc23)c1 | 1% (inactive) |
| CC(c1ccccc1)n1cnc2ccccc21 (centres undefined) | 0% (inactive) |
| CNC(=O)CC(C(=O)O)c1ccc(OC(C)C)cc1 (centres undefined) | 0% (inactive) |
| O=C(OCCN(CCOC(=O)c1ccncc1)S(=O)(=O)c1cccs1)c1ccncc1 | 0% (inactive) |
| CCOC(=O)c1cc(-c2ccc(N)cc2)sc1N | 0% (inactive) |
| O=C(OCC(=O)N1CCCC1)c1cncc(Br)c1 | 1% (inactive) |
| COC(=O)c1ccc(NC(=O)CN2C(=O)CSC2=O)cc1 | 5% (inactive) |
| CCOc1ccc(OCC)c(NC(=O)CCCN2C(=O)c3cccnc3C2=O)c1 | 0% (inactive) |
| CC(C)OC(=O)CSc1nnc(-c2ccccn2)n1-c1ccccc1 | 8% (inactive) |
| CCC1CCCCN1c1nc(-c2ccncc2)nc2ccccc12 (centres undefined) | 1% (inactive) |
| CC1CCN(C(=O)c2cc(-c3ccc(Cl)c(Cl)c3)on2)CC1 | 3% (inactive) |

Reference: PubChem BioAssay
